Test results as given in PubChem BioAssay (NCI).
Where “and” joins values, the source holds several entries; their conditions need not be identical. Identical values can stand only once. The panel holds about 83,000 compounds, 20% with a hit somewhere; the sample as a whole holds those more often.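 Method: cells in 96-well plates; compound added at one concentration; 48 h incubation; percent growth measured; values under 10 scored active.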 Calls of active or inactive are those of the source.

Assays:
Experiment in all cases: NCI-60 one-dose screen, 48 h (100 = growth as untreated, 0 = no growth, -100 = all killed)
Conditions in all cases: 10 µM unless noted
NCI-H23 lung = test system: NCI-H23 lung
NCI-H226 lung = test system: NCI-H226 lung
NCI-H322M lung = test system: NCI-H322M lung
HOP-62 NSCLC = test system: HOP-62 NSCLC
NCI-H460 lung = test system: NCI-H460 lung
HOP-92 NSCLC = test system: HOP-92 NSCLC
NCI-H522 lung = test system: NCI-H522 lung
786-0 renal = test system: 786-0 renal
COLO 205 colon = test system: COLO 205 colon
DU-145 prostate = test system: DU-145 prostate
K-562 leukemia = test system: K-562 leukemia
MALME-3M melanoma = test system: MALME-3M melanoma
MDA-MB-231 breast = test system: MDA-MB-231 breast
RXF 393 renal = test system: RXF 393 renal
SF-268 CNS = test system: SF-268 CNS
SF-295 CNS = test system: SF-295 CNS
SF-539 CNS = test system: SF-539 CNS
UACC-257 melanoma = test system: UACC-257 melanoma
M14 melanoma = test system: M14 melanoma
A549/ATCC NSCLC = test system: A549/ATCC NSCLC

Nc1[nH][nH]c(=O)c1N=Nc1ccccc1
growth (NCI-H23 lung): 98.7% (inactive) and 99% (inactive)
growth (NCI-H226 lung): 106% (inactive) and 91.8% (inactive)
growth (NCI-H322M lung): 129% (inactive) and 102% (inactive)
growth (HOP-62 NSCLC): 104% (inactive) and 105% (inactive)
growth (NCI-H460 lung): 99.8% (inactive) and 117% (inactive)
growth (HOP-92 NSCLC): 101% (inactive)
growth (NCI-H522 lung): 88.9% (inactive) and 79.1% (inactive)
growth (786-0 renal): 113% (inactive) and 109% (inactive)
growth (COLO 205 colon): 107% (inactive) and 112% (inactive)
growth (DU-145 prostate): 109% (inactive) and 111% (inactive)
growth (K-562 leukemia): 137% (inactive) and 92.5% (inactive)
growth (MALME-3M melanoma): 128% (inactive) and 115% (inactive)
growth (MDA-MB-231 breast): 93.8% (inactive) and 119% (inactive)
growth (RXF 393 renal): 123% (inactive) and 107% (inactive)
growth (SF-268 CNS): 103% (inactive) and 114% (inactive)
growth (SF-295 CNS): 111% (inactive) and 114% (inactive)
growth (SF-539 CNS): 102% (inactive) and 106% (inactive)
growth (UACC-257 melanoma): 109% (inactive)
growth (M14 melanoma): 102% (inactive) and 112% (inactive)

OCc1ccccc1F
growth (NCI-H23 lung): 88% (inactive)
growth (NCI-H226 lung): 103% (inactive)
growth (NCI-H322M lung): 105% (inactive)
growth (HOP-62 NSCLC): 97.3% (inactive)
growth (NCI-H460 lung): 48.1% (inactive)
growth (HOP-92 NSCLC): 106% (inactive)
growth (NCI-H522 lung): 71.1% (inactive)
growth (786-0 renal): 101% (inactive)
growth (COLO 205 colon): 92.3% (inactive)
growth (DU-145 prostate): 11.4% (inactive)
growth (K-562 leukemia): 106% (inactive)
growth (MALME-3M melanoma): 134% (inactive)
growth (MDA-MB-231 breast): 86.3% (inactive)
growth (RXF 393 renal): 77.5% (inactive)
growth (SF-268 CNS): 95.8% (inactive)
growth (SF-295 CNS): 72% (inactive)
growth (SF-539 CNS): 101% (inactive)
growth (UACC-257 melanoma): 107% (inactive)
growth (M14 melanoma): 90.8% (inactive)

N#Cc1ccc(/C=C/C(=O)c2ccccc2)cc1
growth (NCI-H23 lung): 100% (inactive) and 95.2% (inactive)
growth (NCI-H226 lung): 105% (inactive) and 107% (inactive)
growth (NCI-H322M lung): 93.2% (inactive) and 98.2% (inactive)
growth (HOP-62 NSCLC): 96.6% (inactive) and 110% (inactive)
growth (NCI-H460 lung): 78.7% (inactive) and 106% (inactive)
growth (HOP-92 NSCLC): 73.1% (inactive) and 85.7% (inactive)
growth (A549/ATCC NSCLC): 88.2% (inactive) and 98.7% (inactive)
growth (786-0 renal): 102% (inactive)
growth (COLO 205 colon): 81.6% (inactive) and 113% (inactive)
growth (DU-145 prostate): 80.8% (inactive) and 102% (inactive)
growth (K-562 leukemia): -35.8% (active) and 6.11% (active)
growth (MALME-3M melanoma): 89.2% (inactive) and 110% (inactive)
growth (MDA-MB-231 breast): 103% (inactive)
growth (SF-268 CNS): 101% (inactive)
growth (SF-295 CNS): 93.7% (inactive) and 118% (inactive)
growth (SF-539 CNS): 103% (inactive) and 110% (inactive)
growth (UACC-257 melanoma): 80% (inactive) and 114% (inactive)

CCN(CC)CCNC(=O)c1ccc(NCN2C(=O)NC(c3ccccc3)(c3ccccc3)C2=O)cc1
growth (NCI-H23 lung): 97.1% (inactive) and 103% (inactive)
growth (NCI-H226 lung): 95.6% (inactive) and 100% (inactive)
growth (NCI-H322M lung): 112% (inactive) and 106% (inactive)
growth (HOP-62 NSCLC): 116% (inactive) and 99.7% (inactive)
growth (NCI-H460 lung): 101% (inactive) and 114% (inactive)
growth (HOP-92 NSCLC): 86.2% (inactive) and 105% (inactive)
growth (NCI-H522 lung): 108% (inactive) and 106% (inactive)
growth (786-0 renal): 101% (inactive) and 115% (inactive)
growth (COLO 205 colon): 124% (inactive) and 103% (inactive)
growth (DU-145 prostate): 108% (inactive) and 122% (inactive)
growth (K-562 leukemia): 110% (inactive) and 108% (inactive)
growth (MALME-3M melanoma): 96.1% (inactive)
growth (MDA-MB-231 breast): 114% (inactive) and 103% (inactive)
growth (RXF 393 renal): 106% (inactive) and 118% (inactive)
growth (SF-268 CNS): 102% (inactive) and 101% (inactive)
growth (SF-295 CNS): 94.1% (inactive)
growth (SF-539 CNS): 104% (inactive)
growth (UACC-257 melanoma): 100% (inactive) and 106% (inactive)

Cc1onc(-c2c(F)cccc2Cl)c1-c1ncc(-c2ccc(Cl)cc2)o1
growth (NCI-H23 lung): 67% (inactive) and 42.5% (inactive)
growth (NCI-H226 lung): 76.9% (inactive) and 58.4% (inactive)
growth (NCI-H322M lung): 104% (inactive) and 57% (inactive)
growth (HOP-62 NSCLC): 78% (inactive) and 53.4% (inactive)
growth (NCI-H460 lung): 29.6% (inactive) and 3.17% (active)
growth (HOP-92 NSCLC): 34.2% (inactive) and 73% (inactive)
growth (A549/ATCC NSCLC): 53.1% (inactive) and 41.4% (inactive)
growth (786-0 renal): 73.9% (inactive) and 31.6% (inactive)
growth (COLO 205 colon): 53.5% (inactive) and 43.6% (inactive)
growth (DU-145 prostate): 97.2% (inactive) and 50.2% (inactive)
growth (K-562 leukemia): 27.9% (inactive) and 21.5% (inactive)
growth (MALME-3M melanoma): 60.2% (inactive) and 46.6% (inactive)
growth (MDA-MB-231 breast): 54.1% (inactive) and 46.3% (inactive)
growth (RXF 393 renal): 89.9% (inactive) and 52.7% (inactive)
growth (SF-268 CNS): 66.2% (inactive) and 49.8% (inactive)
growth (SF-295 CNS): 43.8% (inactive) and 42.2% (inactive)
growth (SF-539 CNS): 68% (inactive) and 36.5% (inactive)
growth (UACC-257 melanoma): 22.5% (inactive)
growth (M14 melanoma): 54.8% (inactive) and 46.6% (inactive)

Nc1ccc2ccc(NS(=O)(=O)N3CCCCC3)cc2c1
growth (NCI-H23 lung): 43.8% (inactive)
growth (NCI-H226 lung): 15.2% (inactive)
growth (NCI-H322M lung): 50.9% (inactive)
growth (HOP-62 NSCLC): 35.4% (inactive)
growth (NCI-H460 lung): 7.56% (active)
growth (HOP-92 NSCLC): 68% (inactive)
growth (A549/ATCC NSCLC): 39.3% (inactive)
growth (786-0 renal): 30.7% (inactive)
growth (COLO 205 colon): -40.9% (active)
growth (DU-145 prostate): 12.7% (inactive)
growth (K-562 leukemia): 8.04% (active)
growth (MALME-3M melanoma): 45.3% (inactive)
growth (MDA-MB-231 breast): 11.8% (inactive)
growth (RXF 393 renal): 51.4% (inactive)
growth (SF-268 CNS): 32.3% (inactive)
growth (SF-295 CNS): 15.1% (inactive)
growth (SF-539 CNS): -21.7% (active)
growth (UACC-257 melanoma): 87.7% (inactive)
growth (M14 melanoma): 11.2% (inactive)
